Bioassay records: PubChem BioAssay, National Center for Advancing Translational Sciences (NCATS)
15-hLO-2 inh: blocks human 15-lipoxygenase 2 activity; purified 15hLO-2, xylenol orange hydroperoxide absorbance; Potency, µM (doses to about 57.1 µM), hits mostly inhibitors; O15296; actives 0.56% (n = 110,000); further: nearly all actives have a fitted effect of over 60% in size
Target sequence (O15296 whole entry, looked up): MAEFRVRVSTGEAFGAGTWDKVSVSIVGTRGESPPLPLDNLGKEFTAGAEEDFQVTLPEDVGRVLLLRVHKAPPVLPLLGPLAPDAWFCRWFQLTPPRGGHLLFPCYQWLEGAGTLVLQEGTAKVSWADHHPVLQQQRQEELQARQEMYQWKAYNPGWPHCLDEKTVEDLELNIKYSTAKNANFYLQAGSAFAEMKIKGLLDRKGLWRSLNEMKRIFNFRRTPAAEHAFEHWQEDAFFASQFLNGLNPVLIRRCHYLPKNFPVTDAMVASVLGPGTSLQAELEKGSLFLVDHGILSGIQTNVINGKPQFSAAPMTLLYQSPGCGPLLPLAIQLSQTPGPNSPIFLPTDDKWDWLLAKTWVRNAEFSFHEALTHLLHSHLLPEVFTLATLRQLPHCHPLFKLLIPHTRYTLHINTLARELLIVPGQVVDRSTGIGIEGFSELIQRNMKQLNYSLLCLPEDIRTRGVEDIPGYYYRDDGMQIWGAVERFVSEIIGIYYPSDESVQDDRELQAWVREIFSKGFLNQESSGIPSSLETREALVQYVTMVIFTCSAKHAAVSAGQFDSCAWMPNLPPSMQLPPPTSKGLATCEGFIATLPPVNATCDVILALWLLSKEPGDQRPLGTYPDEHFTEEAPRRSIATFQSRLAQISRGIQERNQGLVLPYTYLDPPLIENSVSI
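Purified human 15hLO-2 (50 nM) preincubated 15 min with compound, then 45 uM arachidonic acid for 90 min at RT in 25 mM Hepes pH 7.5, 0.01% Triton X-100. Hydroperoxide detected by Fe-xylenol orange; 573/405 nm absorbance ratio.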
ALOX12 inhib: 12-hLO (ALOX12) enzyme inhibition; AID 1452; Potency, µM (series often up to 57.1 µM), usual class: inhibitors; P18054; actives 0.12% (n = 150,000); purified 12-hLO, xylenol orange hydroperoxide absorbance; further: nearly all actives have a fitted effect of over 55% in size
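Lipoxygenase turnover measured by absorbance at 573 and 405 nm after Fe-XO development. Human 12hLO 150 nM, arachidonate 40 uM, pH 7.0 Hepes buffer with detergent; 15 min compound preincubation, 30 min reaction.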
PNC assembly inh: blocks assembly of the perinucleolar compartment; PC3M PTB-GFP, PNC prevalence imaging, 16 h; stronger effect = lower value; activity change (PNC), negative = inhibition, % at 10 µM; actives 3.1% (n = 140,000); AID 2417;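 active means readout at or below -70, meaning at least 70% loss of cells showing the perinucleolar compartment, a nuclear body marking cancer cells; inconclusive means readout between -30 and a set limit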
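Read-out is percentage of cells bearing a perinucleolar compartment, from automated 20x imaging of fixed, Hoechst-stained PC3M PTB-GFP cells. Cells were seeded 4 h, then exposed 16 h to compound (23 nl of library stock) in duplicate plates.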
Large screens that a line does not name were inactive. Compounds with a hit are over-represented: about 3.2% of the library has one in this group of screens. Unless noted, the call rests on the fitted dose curve; in most records, active means well fitted curve in the direction sought with a large enough effect; inconclusive means small, poorly fitted or top-dose-only effect, or another doubt; inactive means no such curve, though single readings can be large; an effect the other way counts as inactive or inconclusive.

COc1cc(/C=N/Nc2ccc(F)cc2F)cc(OC)c1OC	none (no result: 15-hLO-2 inh)
Cc1cc(C(F)(F)F)nn1Cc1n[nH]c(=S)n1-c1ccc(Cl)cc1	none
CCC(C)[C@H](NC(=O)Nc1cccc(Br)c1)C(=O)OC (stereo partly specified)	none (no result: 15-hLO-2 inh)
Cc1nc(CN2CCCCC2)c(O)c(=O)[nH]1	none (no result: PNC assembly inh)
O=C(O)CCc1nc2ccccc2[nH]1	none (no result: PNC assembly inh)
CC1=C(C)C[C@@]23CCCN2C(=O)CCC[C@H]3C1	none (no result: PNC assembly inh)
Cc1ccccc1N=Nc1c(C)[nH]n(C(N)=S)c1=O	PNC assembly inh -113 (no result: 15-hLO-2 inh)
CCOC(=O)C1=C(Cc2ccc(C)cc2)C(=O)c2ccccc2C1=O	15-hLO-2 inh 10µM, ALOX12 inhib inconclusive
N#Cc1c(-c2ccc(F)cc2)cc(-c2cccnc2)nc1N	PNC assembly inh -89 (no result: 15-hLO-2 inh)
CCOC(=O)C1=C(Cc2ccc(OC)cc2)C(=O)c2ccccc2C1=O	15-hLO-2 inh 13µM
COc1ccc(-n2c(CCc3ccccc3)nnc2SCC(=O)NCc2ccccc2)cc1	PNC assembly inh -108
COc1ccc(C2C(C(=O)N3CC(C)CC(C)C3)c3ccccc3C(=O)N2C)cc1 (stereo unspecified)	none
CC(C)(C)Cc1nnc(NS(=O)(=O)c2ccc(F)cc2)s1	PNC assembly inh -82
O=C(NN=C1CCC(c2ccccc2)CC1)c1ccccc1-n1cccc1 (stereo unspecified)	none (no result: 15-hLO-2 inh)
CCN(C(=O)CN1CCN(c2ccc(O)cc2)CC1)c1c(N)n(Cc2ccccc2)c(=O)[nH]c1=O	none
Cc1ccc2[nH]c(=O)c(CN(Cc3nnnn3C3CCCC3)C3CCCCC3)cc2c1	PNC assembly inh -100
COc1ccc(C2C(C(=O)N3CCC(C)CC3)c3ccccc3C(=O)N2C)cc1 (stereo unspecified)	PNC assembly inh -85.9 (no result: 15-hLO-2 inh)
COc1ccccc1NC(=O)C(=O)N1N=C(C(C)C)CC1(O)C(F)(F)F (stereo unspecified)	none
Cc1ccccc1-n1c(=O)cc(N2CCCCCC2)[nH]c1=O	none (no result: 15-hLO-2 inh)
Oc1ccc(Cl)cc1C=Nc1ccccc1Br	none (no result: 15-hLO-2 inh)
O=S(=O)(c1ccc(Oc2ccc(Cl)cc2)c(S(=O)(=O)N2CCCCC2)c1)N1CCCCC1	none
O=C(COc1ccccc1Cl)Nc1cnn(Cc2ccccc2)c1	PNC assembly inh -94.0
CC(C)(C)NC(=O)C(c1ccco1)N(Cc1ccc(F)cc1)C(=O)c1snc(C(N)=O)c1N (stereo unspecified)	none
O=C(Cn1cnc2scc(-c3ccccc3)c2c1=O)N1CCOCC1	none
COc1cc(C/C=C/c2ccccc2)c(OC)cc1O	none (no result: PNC assembly inh)
O=C(CNc1cc(S(=O)(=O)N2CCCC2)ccc1OCC(F)(F)F)Nc1cccc(C(F)(F)F)c1	none (no result: 15-hLO-2 inh)
Nc1nc2ccccc2n1C(=O)c1ccco1	none (no result: 15-hLO-2 inh)
C=Cc1c(C)/c2[n-]/c1=C\c1[n-]c(c(CC)c1C)/C=c1\[n-]c3c(c1C)C(=O)C(C(=O)[O-])C=3c1[n-]c(c(C)c1CCC(=O)[O-])\C=2.[Cu].[Na+].[Na+] (stereo unspecified)	15-hLO-2 inh 7.9µM, ALOX12 inhib inconclusive (no result: PNC assembly inh)
COc1ccc(-c2cc(=O)c3c(O)cc(O)c(-c4cc(-c5cc(=O)c6c(O)cc(O)cc6o5)ccc4OC)c3o2)cc1	none (no result: PNC assembly inh)
CS(=O)(=O)N(CC(=O)N1CCN(c2ccccc2F)CC1)C1CCCCC1	PNC assembly inh -88.0 (no result: 15-hLO-2 inh)
CC1(C(=O)NCc2ccccn2)C=CCN1C(=O)c1ccccc1 (stereo unspecified)	PNC assembly inh -118.9
Cc1ccc2[nH]c(=O)c(CN(Cc3ccccc3)Cc3nnnn3C3CCCC3)cc2c1	PNC assembly inh -93
O=c1oc(-c2ccccc2Cl)nc2ccsc12	PNC assembly inh inconclusive
CCCn1c(C)nc2c(N(CCOC)CCOC)nc(C)nc21	none (no result: PNC assembly inh)
Cc1cc(C(F)(F)F)nn1Cc1n[nH]c(=S)n1Cc1ccccc1	PNC assembly inh -100 (no result: 15-hLO-2 inh)
CC1CCC(C(C)C)C(OCC(O)CN2CCN(Cc3ccccc3)CC2)C1 (stereo unspecified)	none
Cc1cc(C)nc(NC(=O)c2cccc([N+](=O)[O-])c2C)n1	none
O=C(Nc1ccc2c(c1)OCO2)C1Cc2ccccc2CN1S(=O)(=O)c1cccs1 (stereo unspecified)	none
CC(C)OCCCN1C=C2C(=O)C(C)(OC(=O)C3CCCC3)C(=O)C=C2C=C1c1ccsc1 (stereo unspecified)	none (no result: 15-hLO-2 inh, PNC assembly inh)
CC(C)(C)Cc1nnc(NS(=O)(=O)Cc2ccccc2)s1	none
COc1cc(NS(=O)(=O)c2ccc(NC(C)=O)cc2)nc(OC)n1	none
CN(C)CCCNCCCN	none (no result: PNC assembly inh)
COc1ccc(/C=N/n2c(-c3ccco3)nc3ccccc3c2=O)cc1	PNC assembly inh -100 (no result: 15-hLO-2 inh)
Cc1ccc(SC(=O)COc2ccccc2C)cc1	PNC assembly inh -112
CCNC(=O)c1ccc(C2SCC(=O)N2Cc2ccco2)cc1 (stereo unspecified)	none
